Measured values taken from PubChem BioAssay (Tox21).
Records with an inconclusive call do not appear. Activity calls are given as the source filed them. Unless noted, calls come from the whole dose curve.

Tests used:
[1] = Nuclear factor erythroid 2-related factor 2/antioxidant responsive element (Nrf2/ARE) small molecule agonists: qHTS cell viability counter screen in human keratinocytes (AID 1919968; active = well fitted curve in the direction sought with a large enough effect in the repeat runs; an effect the other way counts as inactive or inconclusive; note: nearly all actives have a fitted effect of over 55% in size; note: potency is the fitted concentration of half-maximal effect)
How it was run: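 Parallel cytotoxicity read: KeratinoSens HaCaT cells, compound treatment 23 h, viability by CellTiter-Fluor fluorescence 1 h post-reagent.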

[2] = Nuclear factor erythroid 2-related factor 2/antioxidant responsive element (Nrf2/ARE) small molecule agonists: luciferase reporter gene qHTS assay in human keratinocytes (AID 1919969); note: nearly all actives have a fitted effect of over 35% in size; note: potency is the fitted concentration of half-maximal effect
[3] = biological target: Gonadotropin-releasing hormone receptor (Homo sapiens) (UniProt P30968); assay: Human gonadotropin-releasing hormone receptor (GnRHR) small molecule agonists, calcium flux assay in GnRHR-HEK293 cells (AID 1920063); note: nearly all actives have a fitted effect of over 35% in size
Sequence of Gonadotropin-releasing hormone receptor (Homo sapiens) (P30968 whole entry, looked up): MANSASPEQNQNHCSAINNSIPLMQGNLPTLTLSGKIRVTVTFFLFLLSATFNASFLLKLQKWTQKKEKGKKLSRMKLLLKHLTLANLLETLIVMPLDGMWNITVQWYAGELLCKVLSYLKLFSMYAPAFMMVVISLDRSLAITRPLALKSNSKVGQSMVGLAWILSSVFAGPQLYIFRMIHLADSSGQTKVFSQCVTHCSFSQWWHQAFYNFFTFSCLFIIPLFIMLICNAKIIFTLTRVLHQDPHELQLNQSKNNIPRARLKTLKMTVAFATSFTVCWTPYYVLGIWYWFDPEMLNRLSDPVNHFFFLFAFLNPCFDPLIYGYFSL
How it was run: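 Calcium flux, agonist mode, human GnRHR stably integrated in HEK293; dye 1 h at 37 C before compound; Ex/Em=480/540 kinetic read, 3 min; 15 concentrations, triplicate.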

[4] = biological target: KiSS-1 receptor (Homo sapiens) (UniProt Q969F8); assay: Human kisspeptin (KISS1R) small molecule agonists, calcium flux assay in KISS1R-HEK293 cells (AID 1920064; active = well fitted curve in the direction sought with a large enough effect in the repeat runs; an effect the other way counts as inactive or inconclusive)
Sequence of KiSS-1 receptor (Homo sapiens) (Q969F8 whole entry, looked up): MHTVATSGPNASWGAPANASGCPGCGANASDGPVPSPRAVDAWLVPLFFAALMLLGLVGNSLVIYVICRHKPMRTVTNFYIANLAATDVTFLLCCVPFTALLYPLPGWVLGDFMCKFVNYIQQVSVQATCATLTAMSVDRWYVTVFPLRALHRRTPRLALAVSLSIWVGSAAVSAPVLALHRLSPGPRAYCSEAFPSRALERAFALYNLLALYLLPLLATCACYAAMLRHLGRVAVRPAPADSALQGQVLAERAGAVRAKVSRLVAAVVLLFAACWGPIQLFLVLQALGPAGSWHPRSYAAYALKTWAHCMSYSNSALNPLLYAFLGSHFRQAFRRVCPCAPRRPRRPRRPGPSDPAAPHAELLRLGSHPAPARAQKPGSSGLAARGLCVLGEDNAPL
How it was run: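 Triplicate 15-concentration series were applied to dye-loaded human KISS1R HEK293 cells, and agonist-evoked calcium fluorescence was captured for 3 min.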

[5] = G protein-coupled receptor (GPCR) small molecule agonists, calcium flux assay: HEK293 wild type cell line counter screen (AID 1920065)
How it was run: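 Non-specific calcium responders were flagged by adding DMSO-dissolved compounds to dye-loaded cells and reading 480/540 nm fluorescence each second for 3 min; ATP served as positive control.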

[6] = p53 small molecule agonists, cell-based qHTS assay with human liver microsomes (AID 1963577);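 note: p53 response element beta-lactamase reporter cells with liver microsomes plus NADPH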
How it was run: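 p53RE-bla cells; 5 h settle, 37 C/5% CO2; cpd + HLM 0.5 mg/mL + NADPH 0.5 mg/mL (final); 16 h 37 C; LiveBLAzer 2 h RT dark; fluorescence readout.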

[7] = p53 small molecule agonists, cell-based qHTS assay with rat liver microsomes (AID 1963578)
How it was run: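 Rat liver microsome activation: microsomes 0.5 mg/mL, NADPH 0.5 mg/mL final; p53RE-bla cells, 16 h 37 C; LiveBLAzer readout, 2 h RT dark.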

[8] = p53 small molecule agonists, cell-based qHTS assay with human liver microsomes: qHTS cell viability counter screen (AID 1963579); note: nearly all actives have a fitted effect of over 45% in size
How it was run: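 Luminescent CellTiter-Glo read-out, 30 min at room temperature, gauged cytotoxicity in p53RE-bla cells exposed 16 h at 37 C to DMSO-dissolved compounds with metabolic activation by human liver microsomes and NADPH, each 0.5 mg/mL final.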

[9] = p53 small molecule agonists, cell-based qHTS assay with rat liver microsomes: qHTS cell viability counter screen (AID 1963580); note: nearly all actives have a fitted effect of over 45% in size
How it was run: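 Cytotoxicity counter screen: intracellular ATP measured by CellTiter-Glo luminescence in the same wells as the beta-lactamase reporter read, on HCT-116 p53RE-bla cells exposed 16 h at 37 C to compounds with rat liver microsomes and NADPH, each 0.5 mg/mL final.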

[10] = p53 small molecule agonists, cell-based qHTS assay: qHTS cell viability counter screen (AID 1963581); note: nearly all actives have a fitted effect of over 45% in size
How it was run: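 Multiplexed with the reporter read, a CellTiter-Glo step (30 min, room temperature) gauges ATP-based viability of HCT-116 p53RE-bla cells after 16 h compound incubation at 37 C.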

[11] = biological target: 5-hydroxytryptamine receptor 2A (Homo sapiens) (UniProt P28223); assay: 5-hydroxytryptamine receptor 2A (HTR2A) small molecule antagonists, cell-based qHTS assay (AID 1963586); note: nearly all actives have a fitted effect of over 45% in size; note: potency is the fitted concentration of half-maximal effect
Sequence of 5-hydroxytryptamine receptor 2A (Homo sapiens) (P28223 whole entry, looked up): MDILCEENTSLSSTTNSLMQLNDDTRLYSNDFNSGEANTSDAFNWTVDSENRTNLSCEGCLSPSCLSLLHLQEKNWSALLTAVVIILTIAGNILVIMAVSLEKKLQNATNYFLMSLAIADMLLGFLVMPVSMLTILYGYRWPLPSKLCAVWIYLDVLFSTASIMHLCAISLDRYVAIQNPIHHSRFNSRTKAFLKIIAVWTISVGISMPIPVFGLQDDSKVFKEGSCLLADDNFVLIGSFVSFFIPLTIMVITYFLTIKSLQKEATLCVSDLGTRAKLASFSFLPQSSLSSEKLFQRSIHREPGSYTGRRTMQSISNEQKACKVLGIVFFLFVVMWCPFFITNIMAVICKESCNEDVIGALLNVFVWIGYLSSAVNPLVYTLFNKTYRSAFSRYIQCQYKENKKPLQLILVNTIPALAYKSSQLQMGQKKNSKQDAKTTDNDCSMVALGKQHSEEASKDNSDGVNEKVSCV
How it was run: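 CHO cells stably expressing human HTR2A were plated for 18 h at 37 C, then loaded with calcium dye for 1 h. Compounds were preincubated 5 min at room temperature before DOI (4 nM solution) was added. Kinetic fluorescence was read for 3 min.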

[12] = biological target: 5-hydroxytryptamine receptor 2A (Homo sapiens) (UniProt P28223); assay: 5-hydroxytryptamine receptor 2A (HTR2A) small molecule agonists, cell-based qHTS assay (AID 1963587); note: nearly all actives have a fitted effect of over 30% in size
How it was run: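 CHO cells stably expressing human HTR2A, plated 18 h, loaded with calcium dye 1 h at 37 C. Agonist mode: compounds added and intracellular calcium fluorescence recorded kinetically for 2 min at 1 sec intervals.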

[13] = biological target: Muscarinic acetylcholine receptor M1 (Homo sapiens) (UniProt P11229); assay: Cholinergic receptor muscarinic 1 (CHRM1) small molecule agonists, cell-based qHTS assay (AID 1963589); note: nearly all actives have a fitted effect of over 35% in size; note: potency is the fitted concentration of half-maximal effect
Sequence of Muscarinic acetylcholine receptor M1 (Homo sapiens) (P11229 whole entry, looked up): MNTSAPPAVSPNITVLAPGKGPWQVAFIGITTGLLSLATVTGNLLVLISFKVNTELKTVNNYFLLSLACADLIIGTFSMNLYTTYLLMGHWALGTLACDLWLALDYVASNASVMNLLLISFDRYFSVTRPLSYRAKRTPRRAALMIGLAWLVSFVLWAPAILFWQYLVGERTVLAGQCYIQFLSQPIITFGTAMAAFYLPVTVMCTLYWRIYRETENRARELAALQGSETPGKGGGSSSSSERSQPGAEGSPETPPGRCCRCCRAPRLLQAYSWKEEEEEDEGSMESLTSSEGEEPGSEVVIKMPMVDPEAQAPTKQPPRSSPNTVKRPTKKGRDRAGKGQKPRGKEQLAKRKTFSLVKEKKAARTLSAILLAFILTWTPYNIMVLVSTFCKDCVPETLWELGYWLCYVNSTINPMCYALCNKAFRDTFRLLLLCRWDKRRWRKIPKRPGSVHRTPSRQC
How it was run: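 qHTS, 15-point titration, 3 independent runs: compounds pin-transferred onto dye-loaded CHRM1-CHO cells (human M1), calcium fluorescence followed every second to detect agonism.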

[14] = cAMP Responsive Elements (CRE) small molecule antagonists, cell-based qHTS assay (AID 1963591; active = well fitted inhibition curve with a large enough effect in the signal ratio in the repeat runs, not every such curve was filed as active; the % refers to the signal ratio)
How it was run: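 Fluorescence intensity from cleaved LiveBLAzer B/G substrate (2 h, room temperature) quantified CRE-bla activity in HEK 293T cells exposed 3 h to compound with 0.25 uM final NKH477.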

[15] = biological target: Beta-2 adrenergic receptor (Homo sapiens) (UniProt P07550); assay: Adrenergic beta2 receptor (ADRB2) small molecule antagonists, cell-based qHTS assay (AID 1963592); note: series mostly up to about 92 µM; nearly all actives have a fitted effect of over 50% in size
Sequence of Beta-2 adrenergic receptor (Homo sapiens) (P07550 whole entry, looked up): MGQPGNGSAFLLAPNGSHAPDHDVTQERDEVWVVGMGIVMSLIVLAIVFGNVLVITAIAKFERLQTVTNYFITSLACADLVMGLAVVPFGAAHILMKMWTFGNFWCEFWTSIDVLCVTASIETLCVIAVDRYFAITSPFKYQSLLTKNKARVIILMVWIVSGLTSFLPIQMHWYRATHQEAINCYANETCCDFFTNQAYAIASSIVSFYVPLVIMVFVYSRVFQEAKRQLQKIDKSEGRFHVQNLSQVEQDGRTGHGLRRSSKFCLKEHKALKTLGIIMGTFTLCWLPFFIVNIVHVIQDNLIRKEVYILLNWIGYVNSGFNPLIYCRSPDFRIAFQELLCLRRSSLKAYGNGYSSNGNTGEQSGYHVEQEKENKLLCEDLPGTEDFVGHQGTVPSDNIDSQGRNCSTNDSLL
How it was run: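 Assay format: CHO-ADRB2 cells, 18-20hr seeding at 37C/5% CO2, then compound plus 1nM isoproterenol agonist mix for 0.5hr RT. Homogeneous time-resolved fluorescence cAMP detection after 1hr, expressed as 665/615 nm ratio.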

[16] = biological target: D(2) dopamine receptor (Homo sapiens) (UniProt P14416); assay: Dopamine D2 receptor (DRD2) small molecule agonists, cell-based qHTS assay (AID 1963594); note: nearly all actives have a fitted effect of over 35% in size
Sequence of D(2) dopamine receptor (Homo sapiens) (P14416 whole entry, looked up): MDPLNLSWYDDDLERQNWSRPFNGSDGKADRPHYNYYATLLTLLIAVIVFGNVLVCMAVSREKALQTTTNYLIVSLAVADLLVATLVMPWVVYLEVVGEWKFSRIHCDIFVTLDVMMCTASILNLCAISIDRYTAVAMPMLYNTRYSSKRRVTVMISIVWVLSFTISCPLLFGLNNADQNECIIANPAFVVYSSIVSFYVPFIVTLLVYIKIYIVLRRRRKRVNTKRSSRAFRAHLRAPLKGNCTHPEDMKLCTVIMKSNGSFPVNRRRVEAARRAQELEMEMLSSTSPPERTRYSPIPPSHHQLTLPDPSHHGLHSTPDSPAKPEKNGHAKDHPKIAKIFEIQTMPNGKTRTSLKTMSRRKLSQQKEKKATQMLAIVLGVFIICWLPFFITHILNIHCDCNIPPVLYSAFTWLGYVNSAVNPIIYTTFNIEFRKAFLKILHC
How it was run: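 HEK293 cells stably expressing human DRD2, pre-treated with PDE inhibitor Ro20-1724 (0.1 mM final) and compound 10 min at room temperature, then stimulated with NKH477 (200nM […]) for 30 min. cAMP read by HTRF (665/620 nm).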

[17] = biological target: D(2) dopamine receptor (Homo sapiens) (UniProt P14416); assay: Dopamine D2 receptor (DRD2) small molecule antagonists, cell-based qHTS assay (AID 1963595; active = well fitted inhibition curve with a large enough effect in the signal ratio in the repeat runs, with a control signal flat; the % refers to the signal ratio)
How it was run: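 Antagonist mode in DRD2-HEK293 cells: after compound addition with 0.1 mM Ro20-1724, cells received quinpirole (12 nM) and NKH477 (200 nM) for 30 min at room temperature; HTRF cAMP read after 1 h detection.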

[18] = biological target: Muscarinic acetylcholine receptor M1 (Homo sapiens) (UniProt P11229); assay: Cholinergic receptor muscarinic 1 (CHRM1) small molecule antagonists, cell-based qHTS assay (AID 1963588); note: nearly all actives have a fitted effect of over 40% in size
How it was run: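 Compounds were tested at 15 concentrations in three independent runs. Dye-loaded CHRM1-CHO cells were exposed 5 min at room temperature before stimulation by acetylcholine added at 50nM. Intracellular calcium was read kinetically on FDSS for 3 min.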

[19] = cAMP Responsive Elements (CRE) small molecule agonists, cell-based qHTS assay (AID 1963590)
How it was run: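 Quantitative HTS for CRE agonists: HEK 293T CRE-bla cells, overnight plating, 3 h compound incubation at 37 C/5% CO2, then 2 h room-temperature LiveBLAzer B/G FRET substrate loading.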

Measured: Potency

O=C(CCc1ccc(O)cc1)c1c(O)cc(O)cc1O
active: [2] 70.1 µM | [11] 38.4 µM
inactive: [1] | [3] | [4] | [5] | [6] | [7] | [8] | [9] | [10] | [12] | [13] | [14] | [15] | [16] | [17]

CC(C)(C)c1cccc(O)c1
inactive: [1] | [3] | [4] | [5] | [6] | [7] | [8] | [9] | [10] | [12] | [18] | [13] | [19] | [14] | [15] | [16] | [17]
active: [2] 61.1 µM

N#CSc1ccc(N)c([N+](=O)[O-])c1
inactive: [3] | [4] | [5] | [6] | [7] | [8] | [9] | [10] | [11] | [18] | [13] | [14] | [15] | [17]
active: [1] 43.5 µM | [2] 24.5 µM

CC(C)=CCC/C(C)=C/C=N/O
inactive: [1] | [2] | [3] | [4] | [5] | [6] | [7] | [8] | [9] | [10] | [11] | [18] | [13] | [15] | [16] | [17]

OCC(O)[C@@H](O)[C@H](O)[C@H](O)CO[C@H]1O[C@H](CO)[C@@H](O)[C@H](O)[C@H]1O (stereo partly specified)
inactive: [1] | [2] | [3] | [4] | [5] | [6] | [7] | [8] | [9] | [10] | [11] | [18] | [13] | [19] | [14] | [15] | [16] | [17]

Nc1c(Cl)cc(Cl)cc1Cl
inactive: [1] | [2] | [3] | [4] | [5] | [6] | [7] | [8] | [9] | [10] | [11] | [12] | [19] | [14] | [15] | [16] | [17]
active: [13] 8.58 µM

CCN(CC)CCNC(=O)COc1ccc(Cl)cc1
inactive: [1] | [2] | [3] | [4] | [5] | [6] | [7] | [8] | [9] | [10] | [12] | [18] | [13] | [19] | [14] | [15] | [16] | [17]
